mHTT-CaM PPI inh – mHTT-calmodulin interaction abrogation; hit rate 3.6% among 190,000; P42858; AlphaScreen His-mHTT/GST-CaM binding, luminescence; inhibition, % at 15 µM;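 note: 0% = both proteins with DMSO and 100% = one protein alone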
Pf apPOL block – Pf-apPOL DNA polymerase inhibition; Recombinant Pf-apPOL, molecular beacon fluorescence, 1.5 h; AID 1794808; inhibition, % at 10 µM; hit rate 0.25% among 210,000
An asterisk follows results filed as active; i = inactive; · = no result shown. Most compounds without a hit are left out; they make up all but 3.6% or so of the library. Cut-off read from the data, not from the text of the source: active = inhibition above about 50%; inactive = the rest.

SMILES | mHTT-CaM PPI inh | Pf apPOL block
COc1ccc(-n2nc3c(c2NC(=O)Cc2ccc(F)cc2)CS(=O)C3)cc1 (centres undefined) | 5 | -4
COc1cc(OC)c(C=Nc2ccc(O)cc2)cc1Br | 64* | 3
CC1(C)OC(=O)C(=Cc2ccc(-c3ccccc3[N+](=O)[O-])o2)C(=O)O1 | 1 | 5
CCc1ccc(C2(O)CC(C(F)(F)F)=NN2C(=O)c2ccc([N+](=O)[O-])cc2)cc1 (centres undefined) | 81* | 8
COc1ccc(C2Oc3c(ccc4cc(OC)c(OC)cc34)-c3cc(OC)c(OC)cc32)cc1 (centres undefined) | 11 | ·
COc1ccc(C2=COC3(CCCN(C(=O)c4ccccc4)C3)C2)cc1 (centres undefined) | 65* | -4
CC1(C)CC(=O)C2=C(C1)Nc1ccccc1NC2c1ccc(-c2ccc([N+](=O)[O-])cc2Cl)o1 (centres undefined) | 50 | -3
O=C(Nc1nc(-c2ccco2)cs1)c1csc(-c2cnccn2)n1 | 6 | 76*
CN(C)c1ccc(C(O)c2nc3ccccc3n2Cc2ccccc2)cc1 (centres undefined) | 50* | -7
Cc1cccc(-n2cc(C3CCN(C(=O)NCc4ccco4)CC3)cn2)c1 | 24 | -3
COc1ccc(C2=NN(C(=O)CN3CCCCC3)C(c3ccccc3F)C2)cc1 (centres undefined) | 69* | -8
CCC(=O)N1CCN(c2ccc(NC(=O)c3cc(F)cc(F)c3)cn2)CC1 | -6 | -1
O=C1CN(C(=O)c2ccc(Cl)cc2)C(c2ccc(F)cc2)c2cc(Br)ccc2N1 (centres undefined) | 56* | -10
Cc1nc(CCNC(=O)C2CCN(S(=O)(=O)c3ccc(CC(C)C)cc3)CC2)cs1 | 8 | -6
Cc1ccnc(SCc2cc(=O)c(OC(=O)Cc3ccc([N+](=O)[O-])cc3)co2)n1 | 88* | 0
CC(C)C1C(=O)N(Cc2cn(CCC3OCCCO3)nn2)CCS(=O)(=O)N1Cc1ccc(-c2ccccc2)cc1 (centres undefined) | 56* | -15
CN(C)c1ccc(CCNC(=O)Nc2ccccc2Cl)cc1 | 8 | -10
COc1ccc(NCC2CCCCC2)cc1 | 73* | 0
O=C1N(O)C2(C=CCCC2)C(=O)C12CCCCC2 (centres undefined) | -5 | ·
Cn1cccc1/C=N\NC(=O)c1cnccn1 | i | ·
COC(C)(C)C#C/C=C/S(=O)(=O)c1ccc(C)cc1 | -2 | -6
O=C(NCCC1=CCCCC1)c1ccc(-n2cccn2)nn1 | -11 | 3
Oc1ccccc1CN1CCCC1 | 1 | -1
COc1ccccc1C1SCCN1S(=O)(=O)c1ccc(I)cc1 (centres undefined) | -10 | 1
COC(=O)c1cccc(NC(=O)N2CC3CCCN3c3ccccc32)c1 (centres undefined) | 69* | -2
SMILES | mHTT-CaM PPI inh | Pf apPOL block
CN(CC(=O)NC1CCCCC1)S(=O)(=O)c1ccc2[nH]c3c(c2c1)CCCC3 | 97* | 0
Cc1ccc(Br)cc1N1CCC(C(=O)Nc2cccc(F)c2)C1=O (centres undefined) | 31 | -7
O=C(c1ccco1)N1CCCC1c1cccc(F)c1 (centres undefined) | 11 | -1
OC(COc1ccc(I)cc1)Cn1cnc2ccccc21 (centres undefined) | 86* | -4
Cn1nc(C(=O)N2CCc3nc4cc(-c5ccccc5)[nH]n4c(=O)c3C2)c2ccccc21 | 50 | 19
CC(NC(=O)c1cn2c(n1)CCCC2)c1ccc(F)cc1 (centres undefined) | 10 | -8
COc1cccc(CN2CCc3nc(Nc4cc(OC)ccc4OC)ncc3C2)c1 | 15 | -5
O=C(Cc1ccccc1)N1CCN(c2ccccn2)CC1 | 2 | -4
O=C(Nc1cccnc1)C(=O)Nc1cccnc1 | 82* | -5
CN(C)c1ccc(CNC(=O)c2cn3cc(Cl)ccc3n2)cc1 | 15 | 0
O=C1[C@H](Cc2ccccc2)NCCCC[C@H](c2ccco2)N1Cc1ccccc1 | 93* | 2
COCCCN1COc2ccc3c(c2C1)OC(=Cc1cc(OC)c(OC)c(OC)c1)C3=O | 29 | -28
O=C(C=Cc1ccc([N+](=O)[O-])cc1)c1cc2ccccc2oc1=O | 2 | 1
COc1ccc(NC(=O)CS(=O)(=O)c2cn(Cc3cccc(F)c3)c3ccccc23)cc1 | 3 | -5
Cc1ccc(NC(=O)c2ccc(Cl)cc2[N+](=O)[O-])cc1 | 5 | -7
Cc1c(Cl)c([N+](=O)[O-])nn1CCCC(=O)N1CCN(c2ccccc2)CC1 | 0 | 4
C=C(C)Cn1c(C(=O)NCC2CCCO2)cc2sc(C)cc21 (centres undefined) | 8 | -13
Cc1ccc(-c2ccc(/C=C/C(=O)c3ccco3)o2)cc1 | 31 | -14
COc1cccc(C2Sc3ccccc3NC3=C2C(=O)c2ccccc23)c1OC (centres undefined) | 58* | 0
CC(NC(=O)Cc1cn(C)c2ncccc12)c1ccccn1 (centres undefined) | -1 | -2
CCOc1cc(/C=C2/SC(=Nc3ccccc3)NC2=O)ccc1OC | 26 | 6
O=C(c1ccncc1)N1CCN(c2[nH]ncc2-c2ccncc2)CC1 | -1 | -1
O=C(Nc1nc2c(Cl)cccc2s1)c1cc(=O)c2ccccc2o1 | -1 | 50*
Cc1ccc(OCCCCN2CCCC2)c(Br)c1 | 4 | -3
O=C(NCCC(O)c1ccc2c(c1)OCO2)C1CC=CCC1 (centres undefined) | -6 | -5
SMILES | mHTT-CaM PPI inh | Pf apPOL block
Clc1ccc(OCCCN2CCOCC2)cc1 | 1 | -2
CN(CC(=O)Nc1nc(-c2ccco2)cs1)c1nc2ccccc2s1 | 77* | 16
COc1ccc(Nc2cc(N3CCOCC3)c3noc4c3c2C(=O)c2ccccc2-4)cc1 | 43 | 1
Cc1ccc(NC(=O)Cn2ccc3c(=O)[nH]ccc32)cc1C | 16 | 31
O=C(NCCc1ccccc1)N1CCCC1c1ccc(Cl)cc1 (centres undefined) | 0 | -4
O=C(NC1CC2CC1N(C(=O)c1ccc(C(F)(F)F)s1)C2)c1cccnc1 (centres undefined) | 11 | -6
Cc1ccc(NC(=O)C(=O)NCC2(O)CCOCC2)cc1F | -2 | -2
CCCCC[C@H](C)N1C[C@@H](COCc2ccccc2)Oc2cc(N3CC[C@H](N(C)C)C3)ccc2S1(=O)=O | -13 | -11
CC(C)c1ccc(C2CC(c3ccc(I)cc3)Nc3nnnn32)cc1 (centres undefined) | 9 | -2
Nc1ccc(Nc2ccc([N+](=O)[O-])cc2)cc1 | 52* | -5
CCCn1c(C(=O)NCC2CCCO2)cc2sc(Br)cc21 (centres undefined) | 60* | -4
CCc1cccc(NC(=O)c2cc(C)n3nccc3n2)c1 | -11 | 6
COc1ccccc1NC(=O)CN1CCC2(CC1)N=C(c1cccc(Cl)c1)C(=O)N2 | 97* | 2
COc1ccccc1C1=N/C(=C/c2ccccc2C(F)(F)F)C(=O)O1 | 6 | 1
COc1ccc(-c2c(Sc3ccccc3)c3cc(-c4cc(OC)c(OC)c(OC)c4)ccc3n2C)cc1 | -4 | 0
COc1cc(C=O)cc(Br)c1OCc1ccc([N+](=O)[O-])cc1 | 0 | -10
